This note sets out measurements from ChEMBL document CHEMBL1961873, “Compounds: GSK PKIS; Assays: Nanosyn kinase panel” (2012).

For test [1], the target named is RAC-alpha serine/threonine-protein kinase (Homo sapiens) (UniProt P31749). Conditions: at 0.1 µM.
The target is the same in test [2]. Conditions: at 1 µM.
The target of test [3] is RAC-beta serine/threonine-protein kinase (Homo sapiens) (UniProt P31751). Conditions: at 0.1 µM.
Test [4] has the same target. Conditions: at 1 µM.
The target of test [5] is RAC-gamma serine/threonine-protein kinase (Homo sapiens) (UniProt Q9Y243). Conditions: at 0.1 µM.
RAC-gamma serine/threonine-protein kinase (Homo sapiens), sequence (Q9Y243 whole entry): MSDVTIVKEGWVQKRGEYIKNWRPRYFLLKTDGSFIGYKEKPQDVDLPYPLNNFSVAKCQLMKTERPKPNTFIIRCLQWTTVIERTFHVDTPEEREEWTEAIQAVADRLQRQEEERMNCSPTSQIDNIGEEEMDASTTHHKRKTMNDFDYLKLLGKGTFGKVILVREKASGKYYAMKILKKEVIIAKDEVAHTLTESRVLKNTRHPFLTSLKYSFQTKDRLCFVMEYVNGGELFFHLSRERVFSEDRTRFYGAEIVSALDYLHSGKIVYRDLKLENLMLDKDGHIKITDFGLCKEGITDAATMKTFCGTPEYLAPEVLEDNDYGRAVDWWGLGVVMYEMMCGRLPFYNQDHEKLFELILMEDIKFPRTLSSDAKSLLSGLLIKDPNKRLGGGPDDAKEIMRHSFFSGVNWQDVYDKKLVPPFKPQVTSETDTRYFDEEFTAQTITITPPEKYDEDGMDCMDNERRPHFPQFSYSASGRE
Test [6] shares this target. Conditions: at 1 µM.
The target of test [7] is G protein-coupled receptor kinase 6 (Homo sapiens) (UniProt P43250). Conditions: at 0.1 µM.
G protein-coupled receptor kinase 6 (Homo sapiens), sequence (P43250 whole entry, looked up): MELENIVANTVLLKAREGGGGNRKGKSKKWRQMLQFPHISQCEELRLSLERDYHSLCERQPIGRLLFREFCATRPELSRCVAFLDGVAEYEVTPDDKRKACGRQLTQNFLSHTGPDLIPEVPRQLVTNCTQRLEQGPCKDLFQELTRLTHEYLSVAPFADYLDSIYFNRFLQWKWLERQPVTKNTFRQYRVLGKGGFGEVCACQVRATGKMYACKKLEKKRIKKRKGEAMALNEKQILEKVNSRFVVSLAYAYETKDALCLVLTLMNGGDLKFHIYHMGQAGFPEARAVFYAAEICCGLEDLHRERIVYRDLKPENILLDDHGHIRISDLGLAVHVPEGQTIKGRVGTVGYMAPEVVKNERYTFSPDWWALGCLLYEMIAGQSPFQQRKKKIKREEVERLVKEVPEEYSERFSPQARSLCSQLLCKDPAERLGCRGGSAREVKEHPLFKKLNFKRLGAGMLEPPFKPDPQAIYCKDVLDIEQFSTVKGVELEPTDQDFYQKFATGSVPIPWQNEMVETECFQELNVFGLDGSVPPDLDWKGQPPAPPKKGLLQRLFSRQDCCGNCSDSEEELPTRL
For test [8] the target is unchanged. Particulars: at 1 µM.
Test [9] addresses T1, Rhodopsin kinase GRK7 (Homo sapiens) (UniProt Q8WTQ7).
T1 sequence (whole entry): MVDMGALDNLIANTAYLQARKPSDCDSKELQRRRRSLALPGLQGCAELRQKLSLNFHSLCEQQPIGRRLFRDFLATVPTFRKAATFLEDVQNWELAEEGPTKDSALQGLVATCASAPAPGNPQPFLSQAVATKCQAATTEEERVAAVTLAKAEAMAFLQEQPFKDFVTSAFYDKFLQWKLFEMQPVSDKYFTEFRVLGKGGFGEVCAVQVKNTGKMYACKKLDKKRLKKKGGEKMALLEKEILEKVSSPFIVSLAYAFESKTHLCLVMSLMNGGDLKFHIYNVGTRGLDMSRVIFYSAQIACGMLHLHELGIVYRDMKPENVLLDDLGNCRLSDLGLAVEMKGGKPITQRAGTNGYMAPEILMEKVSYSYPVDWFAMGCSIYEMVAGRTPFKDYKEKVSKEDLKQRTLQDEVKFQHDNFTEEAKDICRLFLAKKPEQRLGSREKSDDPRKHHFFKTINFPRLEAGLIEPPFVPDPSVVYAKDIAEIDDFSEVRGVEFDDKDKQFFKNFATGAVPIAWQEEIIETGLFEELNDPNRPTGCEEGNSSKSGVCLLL
Particulars: at 0.1 µM.

Test [10] concerns the target T1, Rhodopsin kinase GRK7 (Homo sapiens). Conditions: at 1 µM.
The target in test [11] is Serine/threonine-protein kinase MRCK alpha (Homo sapiens) (UniProt Q5VT25). Particulars: at 0.1 µM.
Serine/threonine-protein kinase MRCK alpha (Homo sapiens), sequence (Q5VT25 whole entry): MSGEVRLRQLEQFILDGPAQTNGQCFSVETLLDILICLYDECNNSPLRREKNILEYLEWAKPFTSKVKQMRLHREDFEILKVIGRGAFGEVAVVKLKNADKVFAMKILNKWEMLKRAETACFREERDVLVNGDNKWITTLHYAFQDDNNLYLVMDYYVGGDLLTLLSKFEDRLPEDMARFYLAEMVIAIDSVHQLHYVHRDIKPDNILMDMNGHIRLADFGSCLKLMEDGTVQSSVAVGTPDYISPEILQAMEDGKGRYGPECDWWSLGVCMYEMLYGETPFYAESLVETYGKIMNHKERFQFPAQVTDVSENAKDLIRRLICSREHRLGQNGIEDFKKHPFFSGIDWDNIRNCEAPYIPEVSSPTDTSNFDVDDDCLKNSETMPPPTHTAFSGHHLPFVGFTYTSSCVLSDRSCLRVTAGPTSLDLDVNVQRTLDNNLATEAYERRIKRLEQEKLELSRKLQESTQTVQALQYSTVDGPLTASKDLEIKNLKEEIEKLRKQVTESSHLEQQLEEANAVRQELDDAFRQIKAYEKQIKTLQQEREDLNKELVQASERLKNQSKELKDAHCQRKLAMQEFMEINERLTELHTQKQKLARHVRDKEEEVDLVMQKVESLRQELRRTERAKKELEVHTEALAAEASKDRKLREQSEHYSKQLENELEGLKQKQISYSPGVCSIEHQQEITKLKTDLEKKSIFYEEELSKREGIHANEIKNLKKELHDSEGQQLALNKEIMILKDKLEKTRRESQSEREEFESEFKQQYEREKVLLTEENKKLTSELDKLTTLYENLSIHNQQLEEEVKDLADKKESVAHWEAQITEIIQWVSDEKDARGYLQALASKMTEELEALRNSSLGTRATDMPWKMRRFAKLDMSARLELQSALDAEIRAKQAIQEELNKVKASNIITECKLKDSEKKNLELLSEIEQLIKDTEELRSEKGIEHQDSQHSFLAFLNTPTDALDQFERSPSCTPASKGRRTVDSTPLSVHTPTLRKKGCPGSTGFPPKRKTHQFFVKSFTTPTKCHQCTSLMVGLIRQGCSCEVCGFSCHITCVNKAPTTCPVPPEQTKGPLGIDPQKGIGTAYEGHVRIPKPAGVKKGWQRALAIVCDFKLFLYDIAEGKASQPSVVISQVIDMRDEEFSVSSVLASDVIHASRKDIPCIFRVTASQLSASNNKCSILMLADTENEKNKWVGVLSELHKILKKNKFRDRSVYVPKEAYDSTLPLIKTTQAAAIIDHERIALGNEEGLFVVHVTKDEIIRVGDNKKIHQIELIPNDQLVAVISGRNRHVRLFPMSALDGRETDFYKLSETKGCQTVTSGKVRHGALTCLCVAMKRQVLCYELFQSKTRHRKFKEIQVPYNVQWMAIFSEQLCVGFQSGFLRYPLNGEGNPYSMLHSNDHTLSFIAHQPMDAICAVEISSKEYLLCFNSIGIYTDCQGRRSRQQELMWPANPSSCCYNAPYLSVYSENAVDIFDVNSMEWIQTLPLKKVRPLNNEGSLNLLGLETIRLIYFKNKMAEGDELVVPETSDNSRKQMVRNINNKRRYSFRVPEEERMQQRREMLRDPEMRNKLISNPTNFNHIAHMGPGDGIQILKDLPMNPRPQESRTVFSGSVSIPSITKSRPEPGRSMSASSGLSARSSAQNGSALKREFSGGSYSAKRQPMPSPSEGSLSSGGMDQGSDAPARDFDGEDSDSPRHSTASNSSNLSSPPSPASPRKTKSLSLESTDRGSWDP
Test [12] has the same target. Particulars: at 1 µM.
Test [13] concerns the target Serine/threonine-protein kinase MRCK beta (Homo sapiens) (UniProt Q9Y5S2). Conditions: at 0.1 µM.
For test [14] the target is unchanged. Conditions: at 1 µM.
Test [15] concerns the target Ribosomal protein S6 kinase alpha-5 (Homo sapiens) (UniProt O75582). Conditions: at 0.1 µM.
Test [16] has the same target. Particulars: at 1 µM.
The target in test [17] is Ribosomal protein S6 kinase alpha-4 (Homo sapiens) (UniProt O75676). Conditions: at 0.1 µM.
Ribosomal protein S6 kinase alpha-4 (Homo sapiens), sequence (O75676 whole entry, looked up): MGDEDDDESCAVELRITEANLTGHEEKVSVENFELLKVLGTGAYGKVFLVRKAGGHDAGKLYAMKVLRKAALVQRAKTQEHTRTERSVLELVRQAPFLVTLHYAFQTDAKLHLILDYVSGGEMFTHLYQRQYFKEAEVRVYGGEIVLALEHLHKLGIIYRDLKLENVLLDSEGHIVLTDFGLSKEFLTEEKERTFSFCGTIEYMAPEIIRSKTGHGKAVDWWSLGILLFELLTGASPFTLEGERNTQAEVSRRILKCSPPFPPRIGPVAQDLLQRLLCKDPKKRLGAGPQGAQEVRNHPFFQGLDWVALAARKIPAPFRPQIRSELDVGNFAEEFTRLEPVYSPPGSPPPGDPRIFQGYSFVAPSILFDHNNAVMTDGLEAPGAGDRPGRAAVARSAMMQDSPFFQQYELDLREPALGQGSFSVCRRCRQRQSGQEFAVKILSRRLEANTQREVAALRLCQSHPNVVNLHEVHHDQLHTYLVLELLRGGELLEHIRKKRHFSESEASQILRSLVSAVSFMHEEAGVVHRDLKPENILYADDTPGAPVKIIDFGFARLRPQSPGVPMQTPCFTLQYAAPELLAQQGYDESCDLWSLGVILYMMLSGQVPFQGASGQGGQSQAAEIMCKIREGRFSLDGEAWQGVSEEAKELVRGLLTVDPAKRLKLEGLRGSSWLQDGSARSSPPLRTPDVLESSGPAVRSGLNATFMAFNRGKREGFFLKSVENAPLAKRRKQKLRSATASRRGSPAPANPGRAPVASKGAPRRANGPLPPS
For test [18] the target is unchanged. Particulars: at 1 µM.
In test [19] the target is Ribosomal protein S6 kinase beta-1 (Homo sapiens) (UniProt P23443). Particulars: at 0.1 µM.
Ribosomal protein S6 kinase beta-1 (Homo sapiens), sequence (P23443 whole entry, looked up): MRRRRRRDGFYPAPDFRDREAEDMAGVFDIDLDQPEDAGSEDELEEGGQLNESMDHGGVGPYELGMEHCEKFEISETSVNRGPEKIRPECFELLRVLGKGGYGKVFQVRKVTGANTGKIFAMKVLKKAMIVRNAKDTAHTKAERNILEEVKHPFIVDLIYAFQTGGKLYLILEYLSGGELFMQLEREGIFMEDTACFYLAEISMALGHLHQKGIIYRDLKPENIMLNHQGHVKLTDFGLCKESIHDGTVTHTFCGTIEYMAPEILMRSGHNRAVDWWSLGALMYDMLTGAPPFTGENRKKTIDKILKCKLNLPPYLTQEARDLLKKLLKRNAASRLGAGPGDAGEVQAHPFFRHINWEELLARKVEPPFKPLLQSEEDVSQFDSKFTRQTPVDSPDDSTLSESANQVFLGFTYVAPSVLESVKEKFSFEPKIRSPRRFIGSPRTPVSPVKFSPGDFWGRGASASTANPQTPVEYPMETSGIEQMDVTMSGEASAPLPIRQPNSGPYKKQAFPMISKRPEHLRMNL
For test [20] the target is unchanged. Conditions: at 1 µM.

RAC-alpha serine/threonine-protein kinase (Homo sapiens), sequence (P31749 whole entry): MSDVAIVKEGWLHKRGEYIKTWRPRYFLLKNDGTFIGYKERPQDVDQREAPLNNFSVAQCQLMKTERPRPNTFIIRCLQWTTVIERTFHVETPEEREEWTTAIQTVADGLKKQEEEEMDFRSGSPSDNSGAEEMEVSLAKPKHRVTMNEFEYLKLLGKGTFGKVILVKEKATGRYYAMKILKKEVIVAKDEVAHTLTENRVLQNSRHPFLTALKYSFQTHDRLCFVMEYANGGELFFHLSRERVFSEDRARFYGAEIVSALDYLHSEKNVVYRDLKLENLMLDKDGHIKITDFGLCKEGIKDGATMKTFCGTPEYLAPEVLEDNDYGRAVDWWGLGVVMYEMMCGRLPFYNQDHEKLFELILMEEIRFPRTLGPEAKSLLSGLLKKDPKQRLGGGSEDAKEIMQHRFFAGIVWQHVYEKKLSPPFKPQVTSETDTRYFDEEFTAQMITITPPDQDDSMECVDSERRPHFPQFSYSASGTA
RAC-beta serine/threonine-protein kinase (Homo sapiens), sequence (P31751 whole entry): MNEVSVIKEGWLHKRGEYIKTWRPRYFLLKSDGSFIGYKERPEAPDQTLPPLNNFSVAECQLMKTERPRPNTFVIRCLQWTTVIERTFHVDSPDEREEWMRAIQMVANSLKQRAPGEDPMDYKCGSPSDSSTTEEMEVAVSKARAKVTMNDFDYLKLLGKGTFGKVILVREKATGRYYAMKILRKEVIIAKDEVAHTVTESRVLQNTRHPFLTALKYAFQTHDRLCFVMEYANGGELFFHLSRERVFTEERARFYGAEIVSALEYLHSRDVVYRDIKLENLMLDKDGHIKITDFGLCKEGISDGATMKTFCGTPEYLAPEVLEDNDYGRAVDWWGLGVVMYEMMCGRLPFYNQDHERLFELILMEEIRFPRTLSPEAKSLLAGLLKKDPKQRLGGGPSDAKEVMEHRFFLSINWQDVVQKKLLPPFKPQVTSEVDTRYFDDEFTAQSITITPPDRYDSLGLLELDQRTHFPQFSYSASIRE

The term inhibition denotes the drop in the measured response relative to a control, in per cent. Turning to `c1ccc(Oc2ccc(Nc3ncc(-c4ccccc4)o3)cc2)cc1`, the inhibition in test [1] was 0.05%; in test [2], 0.39%; in test [3], 0.18%; in test [4], 0.15%; in test [5], -0.09%; in test [6], 1.21%. In addition, the inhibition in test [7] is 2.54%; in test [8] it was 0.81%; in test [9], 2.37%; in test [10] it was 2%; in test [11] it was -0.31%; in test [12] it was 1.06%. Moreover, the inhibition in test [13] came to 0.44%; in test [14], 3.62%; in test [15], 0.98%; in [16], 3.6%; in test [17], 1.31%; in test [18] it was 3.78%. Moreover, the values for the inhibition in test [19] and in test [20] were 0.11% and -0.31%, respectively.

`COc1ccc2cc(-c3c(-c4ccncc4)nc(-c4ccc([S+](C)[O-])cc4C)n3C)ccc2c1` (stereo not given): the inhibition was -0.62% in [1]; -0.09% in test [2]; -0.6% in test [3]; -0.29% in test [4]; 0.09% in [5]; 1.08% in test [6]. The inhibition in [7] is 2.06%; in test [8], -0.69%; in test [9], -2.36%; in [10], -0.96%; in test [11], -1.8%; in [12], 1.91%. Further, the inhibition in test [13] is 0.22%; in [14], 1.15%; in test [15], -7.06%; in [16] it was -6.22%; in test [17], -0.04%; in test [18] it was -0.04%. For the same molecule, the inhibition in test [19] is 0.21%; in test [20], 0.05%.

Take `c1ccc(-c2n[nH]cc2-c2ccnc(-c3ccc(OCCN4CCOCC4)cc3)c2)nc1`: the inhibition in [1] was -0.28%; in test [2] it was 0.23%; in test [3], -0.23%; in test [4], -0.3%; in [5], -0.26%; in test [6], 0.6%. Moreover, the inhibition in test [7] is -5.07%; in test [8], -7.11%; in test [9], 1.66%; in test [10] it was -0.22%; in test [11], 6.85%; in [12], -2.76%. Besides, the inhibition in test [13] was found to be 7.67%; in [14], 5.68%; in [15] it was 3.06%; in [16], 1.22%; in [17], 3.23%; in test [18], 3.34%. In addition, the inhibition amounted to 2.04% in test [19] and 1.17% in test [20].

Consider `COc1cc(C)c(N(C)C(=O)CN(C)C)cc1Nc1nc(Nc2cccc(F)c2C(N)=O)c2cc[nH]c2n1`, for which the inhibition was -1.91% in test [1]; -1.8% in test [2]; -3.1% in test [3]; -2.1% in test [4]; -2.47% in [5]; -1.39% in [6]. Further, the inhibition is 3.68% in [7]; 17.8% in test [8]; -0.46% in test [9]; -6.16% in test [10]; 0.58% in test [11]; 0.78% in test [12]. The inhibition in test [13] is 1.08%; in test [14], 1.21%; in test [15], 1.09%; in test [16], 0.49%; in [17], 1.07%; in test [18], 2.79%. The figures for the inhibition in [19] and in test [20] were 2.18% and 1.42%, respectively.

With `COc1ccc(C2=C(N3CCc4ccccc43)C(=O)NC2=O)cc1`, the inhibition turned out to be 0.6% in [1]; 0.96% in test [2]; 2.65% in test [3]; 1.87% in test [4]; 1.01% in test [5]; 2.72% in test [6]. In addition, the inhibition was 8.72% in test [7]; 8.49% in [8]; 27.9% in test [9]; 20.3% in [10]; -0.56% in [11]; -0.21% in [12]. Besides, the inhibition was 1.1% in test [13]; 0.12% in test [14]; 4.26% in test [15]; 3.53% in test [16]; 2.26% in [17]; 3.24% in test [18]. For the same molecule, the figures for the inhibition in test [19] and in test [20] were 1.91% and 3.41%, respectively.

In the case of `CN(C)CCCNc1nccc(-c2c(-c3ccc(F)cc3)nn3cc(C(F)(F)F)ccc23)n1`, the inhibition in test [1] is -2.46%; in test [2], -2.95%; in test [3], -2.07%; in test [4], -3.03%; in [5] it was -2.14%; in [6] it was -2.29%. Also, the inhibition in test [7] is 0.16%; in [8], -2.93%; in test [9], -0.49%; in test [10], -5.64%; in test [11] it was 0.46%; in test [12], 1.03%. Further, the inhibition in [13] worked out at 0.48%; in test [14], 1.09%; in test [15] it was 1.3%; in test [16] it was 2.69%; in [17], 1.95%; in test [18], 4.5%. The inhibition in test [19] amounted to 2.93%; in [20], 3.55%.

With `O=C(Nc1ccc(Oc2ccc3[nH]c(NC(=O)c4ccccc4)nc3c2)cc1)Nc1cc(C(F)(F)F)ccc1F`, the inhibition in test [1] is -0.2%; in [2], 1.04%; in [3] it was 1.71%; in [4], 1.18%; in [5] it was 1.05%; in test [6], 1.51%. Moreover, the inhibition in test [7] is 2.58%; in test [8], 4.7%; in test [9], 0.51%; in test [10], -2.78%; in [11], -0.69%; in test [12], 1%. Moreover, the inhibition is -0.31% in test [13]; -0.22% in test [14]; 4.16% in test [15]; 5.67% in test [16]; 2.16% in test [17]; 3.01% in test [18]. Moreover, the inhibition worked out at 5.73% in test [19] and 36.4% in [20].

`CN(c1ccc(NC(=O)Nc2c(Cl)cccc2Cl)cc1)c1ccnc(Nc2cccc(CS(C)(=O)=O)c2)n1`: the inhibition in test [1] was 0.48%; in test [2], 1.09%; in test [3], 0.5%; in [4], 2.1%; in test [5], 3.21%; in [6] it was -0.15%. Further, the inhibition in test [7] came out at 3.24%; in [8] it was 3.8%; in test [9] it was 3.79%; in test [10], 1.55%; in test [11] it was 1.56%; in test [12], 2.97%. In addition, the inhibition in test [13] was 0.43%; in test [14] it was 0.92%; in test [15], 2.92%; in [16], 4.25%; in test [17] it was 2.24%; in test [18], 4.1%. Also, the inhibition is -1.3% in test [19] and 2.4% in test [20].
